Experimental data reported in PubChem BioAssay (NCATS).
Results filed as inconclusive are left out. A call without a number means that no potency is given here. The source made the active and inactive calls. Calls follow the shape of the dose curve; as a rule, active = well fitted curve in the direction sought with a large enough effect; inconclusive = small, poorly fitted or top-dose-only effect, or another doubt; inactive = no such curve, though single readings can be large; an effect the other way counts as inactive or inconclusive.

Experiments:
[1] = molecular target: Aldehyde dehydrogenase, mitochondrial (Homo sapiens) (UniProt P05091); assay: qHTS for Inhibitors of the Aldehyde Dehydrogenase Family (ALDH2) Primary screen (AID 2061308); also: nearly all actives have a fitted effect of over 55% in size
[2] = molecular target: Retinaldehyde dehydrogenase 3 (Homo sapiens) (UniProt P47895); assay: qHTS for Inhibitors of the Aldehyde Dehydrogenase Family (ALDH1A3) Primary screen (AID 2061315)

Row | SMILES | Potency [1] | Potency [2]
1 | c1ccc2c(Nc3ccn[nH]3)nc(-c3ccncc3)nc2c1 | inactive | inactive
2 | Cc1cc2c(s1)c1cnn(Cc3ccccc3F)c(=O)c1n2C(C)C | inactive | inactive
3 | CC(=O)Nc1sc2c(c1-c1ccc3nonc3c1)CCNC2 | inactive | inactive
4 | CCOC(=O)c1nn(-c2ccccc2)c(=O)c2c(N)scc12 | inactive | inactive
5 | CCCn1c(C)nc2c(Nc3ccccc3)nc(C)nc21 | inactive | inactive
6 | O=C(NCc1nnc(-c2cc3ccccc3[nH]2)o1)c1ccccc1 | inactive | inactive
7 | COc1ccc(S(=O)(=O)Nc2cnccc2C(=O)Nc2nc(-c3ccccc3)cs2)cc1 | inactive | inactive
8 | CCOC(=O)C1CCN(C(=O)C2(NC(=O)Nc3ccccc3Cl)CC2)CC1 | inactive | inactive
9 | O=C(Nc1ccc(F)c(C(F)(F)F)c1)Nc1nnc(-c2ccncc2)o1 | inactive | inactive
10 | COc1cc(F)c(S(=O)(=O)N2CCN(S(=O)(=O)c3ccc(N)cc3)CC2)c(F)c1 | inactive | inactive
11 | Cc1ccc(NS(=O)(=O)c2ccc(F)cc2)cc1C | inactive | inactive
12 | O=S(=O)(c1ccc2nc(Cl)c(Cl)nc2c1)N1CCN(S(=O)(=O)c2c(F)cccc2F)CC1 | inactive | inactive
13 | c1nc(NCC2CCCC2)c2cc(-c3ccc4c(c3)OCO4)ccc2n1 | inactive | inactive
14 | O=C(Nc1ccc2sccc2c1)Nc1nnc(-c2ccncc2)s1 | inactive | inactive
15 | Cc1nc(Nc2ccccc2)c2nc(-c3ccccc3)n(CCCN3CCCCC3C)c2n1 (centres undefined) | inactive | inactive
16 | Cc1ccc(C[C@H](C(=O)O)N2C(=O)c3ccc(C(=O)O)cc3C2=O)cc1 | inactive | inactive
17 | NS(=O)(=O)c1ccc(Nc2nc(-c3ccccc3)cs2)cc1 | inactive | inactive
18 | Cc1ccc(NC(=O)CSc2nnc(-c3cccc([S+](=O)([O-])N4CCCC4)c3)n2-c2c(C)cccc2C)cc1 | inactive | inactive
19 | Cn1c2cc(C#N)sc2c2cnn(Cc3ccc(F)cc3)c(=O)c21 | inactive | inactive
20 | FC(F)(F)c1cccc(N2CCN(C(=S)Nc3ncnc4ccccc34)CC2)c1 | inactive | inactive
21 | CC(=O)c1ccc(-c2csc(N3CCC(C(N)=O)CC3)n2)cc1 | inactive | inactive
22 | COc1cccc(CNc2ccc(S(=O)(=O)Nc3nccs3)cc2)c1O | inactive | inactive

Row | SMILES | Potency [1] | Potency [2]
23 | Cc1ccc(S(=O)(=O)Nc2cc(C(=O)Nc3nc(-c4ccccc4)cs3)ccc2Cl)cc1 | inactive | inactive
24 | O=C(OCC#CCSc1nnc(-c2cccc3ccccc23)o1)c1ccc(Cl)cc1 | inactive | inactive
25 | Fc1cc(Nc2nc(-c3ccncc3)nc3ccccc23)ccc1-n1cncn1 | inactive | inactive
26 | CC(C)(C#CCSc1nnc(-c2cccc3ccccc23)o1)OC(=O)c1ccc(F)cc1 | inactive | inactive
27 | O=C(Nc1nc(-c2ccccc2)cs1)c1ccccc1 | inactive | inactive
28 | COc1ccc(C(=O)NCC(=O)OC(C(=O)Nc2cc(C(F)(F)F)ccc2Cl)c2ccccc2)cc1OC (centres undefined) | inactive | inactive
29 | Cc1ccccc1NS(=O)(=O)c1ccc2c(c1)CCC(=O)N2 | inactive | inactive
30 | CNc1oc(-c2cccc3ccccc23)nc1C(=O)OC | inactive | inactive
31 | CC(C)C[C@H](C(=O)O)c1cc(-c2ccc(C(F)(F)F)cc2)cc(-c2ccc(C(F)(F)F)cc2)c1 | inactive | inactive
32 | O=C(CCc1ccccc1)Nc1cccc([S+](=O)([O-])Nc2ccccc2F)c1 | inactive | inactive
33 | N[C@@H](Cc1ccc(O[S+](=O)([O-])c2cccc3cnccc23)cc1)C(=O)N1CCN(c2ccccc2)CC1 | inactive | inactive
34 | O=C(O)c1ccc2c(c1)C(=O)N([C@H](Cc1c[nH]c3ccccc13)C(=O)O)C2=O | inactive | inactive
35 | CCOc1ccc(CCNC(=O)c2ccc3[nH]ccc3c2)cc1OCC | inactive | inactive
36 | CCNC(=O)c1ccc(-c2ccc3ncnc(NCC4CCCO4)c3c2)o1 (centres undefined) | inactive | inactive
37 | O=c1c2ccccc2nc2sc(NCc3ccc(Cc4ccccc4)cc3)nn12 | inactive | inactive
38 | Cc1nc(NCc2ccccc2)c2nc(-c3ccccc3)n(CCN(C)C)c2n1 | inactive | inactive
39 | Cc1cn(-c2cc(F)cc(NC(=O)c3ccc(C)c(Nc4nccc(-c5cccnc5)n4)c3)c2)cn1 | inactive | inactive
40 | Cc1ccc(NS(=O)(=O)c2ccccc2C(=O)Nc2nc(-c3ccccc3)cs2)cc1 | inactive | inactive
41 | COc1ccc(C2c3c(n(CCCc4ccccc4)cnc3=N)Oc3ccc4ccccc4c32)cc1OC (centres undefined) | inactive | inactive
42 | Cc1c(P(=S)(c2ccccc2)c2ccccc2)[n+]2ccccc2n1CC(=O)c1ccccc1 | inactive | inactive
43 | O=C(Cc1ccc(Cl)c(Cl)c1)Nc1ccc([S+](=O)([O-])Nc2ccc([N+](=O)[O-])cc2)cc1 | inactive | inactive
44 | O=C(Cn1nc(-c2ccc3c(c2)OCO3)ccc1=O)NCCc1ccccc1 | inactive | inactive

Row | SMILES | Potency [1] | Potency [2]
45 | Cc1cc2c(s1)c1cnn(Cc3cc(F)cc(F)c3F)c(=O)c1n2C | inactive | inactive
46 | C=C1CCC[C@]2(C)C[C@]3(O)OC(=O)C(C)=C3C[C@@H]12 | inactive | inactive
47 | O=C(Nc1nc(-c2ccccc2)cs1)c1ccncc1NS(=O)(=O)c1cccc(Cl)c1 | inactive | inactive
48 | O=C1NS(=O)(=O)c2cscc21 | inactive | inactive
49 | COc1ccccc1C(=O)OCC#CCSc1nnc(-c2cccc3ccccc23)o1 | inactive | inactive
50 | CC1(C(=O)O)CCCC2(C)C3CCC4CC3(CCC12)CC4(O)CO (centres undefined) | inactive | inactive
51 | O=S(=O)(c1ccc2c(c1)OCCO2)N1CCN(S(=O)(=O)c2ccc(F)c(F)c2F)CC1 | inactive | inactive
52 | Cc1ccc(-c2nnc(N3CCC(C(N)=O)CC3)s2)cc1 | inactive | inactive
53 | CC(C)(C)c1ccc(-c2nc(SCCCOc3ccccc3)n3[nH]c(=O)cc3n2)cc1 | inactive | inactive
54 | O=C(NC1CCCc2c1cnn2-c1ccc(F)cc1F)C1CC1 (centres undefined) | inactive | inactive
55 | Cn1nnnc1Sc1ncnc2scc(-c3ccc(Br)cc3)c12 | inactive | inactive
56 | Cc1cccc(-n2cnc3cc(C(=O)N4CCCC(C(C)C)C4)ccc32)c1 (centres undefined) | inactive | inactive
57 | COc1cccc(-c2csc(NC(=O)c3ccncc3NS(=O)(=O)c3ccc(C)cc3)n2)c1 | inactive | inactive
58 | Cn1nnnc1Sc1ncnc2scc(-c3cc4ccccc4o3)c12 | inactive | inactive
59 | Cc1nc(C)c(-c2ccc3ncnc(NCCc4cnc[nH]4)c3c2)s1 | inactive | inactive
60 | Nc1ccc(NC(=O)Nc2nnc(-c3ccncc3)s2)cc1C(F)(F)F | inactive | inactive
61 | CCCCNc1nc(C)nc2c1nc(-c1ccccc1)n2CCCCN(CC)CC | inactive | inactive
62 | COC(=O)c1cc2c(s1)c1cnn(Cc3ccccc3F)c(=O)c1n2C | inactive | inactive
63 | CCCCc1nnc(-c2cnn(C)c2N)n1CCCn1ccnc1 | inactive | inactive
64 | O=C1CCCC2=C1C(c1ncccc1Br)N=C(Nc1nc3ccccc3o1)N2 (centres undefined) | inactive | inactive
65 | O=S(=O)(c1ccc2c(c1)OCCO2)N1CCN(S(=O)(=O)c2ccc(Br)cc2F)CC1 | inactive | inactive
66 | Cc1ccc(C)c(SC2CS(=O)(=O)c3ccccc32)c1 (centres undefined) | inactive | inactive

Row | SMILES | Potency [1] | Potency [2]
67 | Cc1cc(NC(=O)Nc2nnc(-c3ccncc3)s2)ccc1Cl | inactive | inactive
68 | Fc1cccc(-c2ccc(Nc3nc(-c4ccncc4)nc4ccccc34)cc2F)c1 | inactive | inactive
69 | NC(=O)C1CCN(c2nc(-c3cccc(Cl)c3)cs2)CC1 | inactive | inactive
70 | COc1ccc(C2=Nn3c(nnc3-c3ccccc3C(F)(F)F)SC2)cc1OCC1CC1 | inactive | inactive
71 | CCCn1c(C)nc2c(NCCCCN(C)C)nc(C)nc21 | inactive | inactive
72 | Cc1ccc(OCCn2c(CCNC(=O)c3ccc[nH]3)nc3ccccc32)cc1 | inactive | inactive
73 | CS(=O)(=O)c1ccc(C(=O)OC(C(=O)NC2C3CC4CC(C3)CC2C4)c2ccccc2)cc1[N+](=O)[O-] (centres undefined) | inactive | inactive
74 | CCCn1c(C)nc2c(NC3CCCCC3)nc(C)nc21 | inactive | inactive
75 | CCCn1c(C)nc2c(NC3CCN(Cc4ccccc4)CC3)nc(C)nc21 | inactive | inactive
76 | Cc1c(P(=S)(c2ccccc2)c2ccccc2)[n+]2ccccc2n1CCCCCc1ccccc1 | inactive | inactive
77 | Cc1ccccc1C(=O)N1CCc2cc(-c3ccnc(NC(=O)Cc4ccccc4)n3)ccc21 | inactive | inactive
78 | Cc1cccc(-n2cnc3cc(C(=O)N4CCC(N5CCOCC5)CC4)ccc32)c1 | inactive | inactive
79 | CCOC(=O)c1cccc(NC(=O)Nc2nnc(-c3ccncc3)s2)c1 | inactive | inactive
80 | CC(C)Oc1ccc(CCNC(=O)c2cc3sccc3n2Cc2ccccc2)cc1OC(C)C | inactive | inactive
81 | O=c1c2ccccc2nc(-c2ccccc2O)n1Cc1ccccc1 | inactive | inactive
82 | CCOC(=O)C1CCN(C(=O)C(C)(C)NC(=O)Nc2ccc(C#N)cc2)CC1 | inactive | inactive
83 | Cc1ccc(NS(=O)(=O)c2cc3c(cc2N[C@@H](C)CO)NC(=O)CC3)cc1C | inactive | inactive
84 | CCN(CC)CCCC(C)n1c(-c2ccccc2)nc2c(NCCOC)nc(C)nc21 (centres undefined) | inactive | inactive
85 | O=C([C@H](Cc1ccc(O[S+](=O)([O-])c2cccc3cnccc23)cc1)N[S+](=O)([O-])c1cccc2cnccc12)N1CCN(Cc2ccccc2)CC1 | inactive | inactive
86 | c1nc(N2CCCCC2)c2cc(-c3ccc4c(c3)OCO4)ccc2n1 | inactive | inactive
87 | O=C(O)c1ccc(S(=O)(=O)N[C@H](Cc2ccc([N+](=O)[O-])cc2)C(=O)O)cc1 | inactive | inactive
